Screening data (PubChem)
MCF10A rerep = induces DNA re-replication in MCF 10a normal breast cells; hit rate 2.9% among 350,000; MCF 10A DNA re-replication, Hoechst nuclear intensity, 48 h; Potency, µM (highest dose often 46.1 µM), hits mostly activators; further: nearly all actives have a fitted effect of over 50% in size
KB-V1 MDR tox = KB-V1 MDR subline cytotoxicity; KB-V1 MDR cells viability, CellTiter-Glo, 72 h; Potency, µM (doses to about 46.1 µM), hits mostly cytotoxic; hit rate 3.4% among 400,000; AID 1347076; further: nearly all actives have a fitted effect of over 60% in size
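Compound-treated KB-V1 multidrug-resistant cells, 72 h, 37 degrees C; viability by CellTiter-Glo. Fitted qHTS curves give the values.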
SW480 rereplic = induces DNA re-replication in SW480 colon adenocarcinoma cells. hit rate 1.8% among 340,000. SW480 DNA re-replication, Hoechst DNA content imaging, 48 h. AID 624297. Potency, µM (titrated, usually from 46.1 µM), usual class: activators; further: nearly all actives have a fitted effect of over 55% in size
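Cells (250 per well) received 23 nL compound or DMSO by pin tool and were kept 48 hr at 37 C, 5% CO2. Nuclei were then stained with Hoechst for 40 min and scanned for DNA content.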
HT1080 IDH1KD tx = toxicity to HT-1080 IDH1 knockdown cells (counter line); HT-1080 IDH1 knockdown viability, ATP luminescence, 48 h; Potency, µM (top dose mostly 46.1 µM), most hits filed as cytotoxic; hit rate 2% among 360,000; AID 686971
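Viability of IDH1-knockdown HT-1080 fibrosarcoma cells was assessed by CellTiter-Glo after 48 h at 37 °C with titrated compound; concentration-effect curves were classified by fit quality and response size.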
KB-3-1 cytotox = KB-3-1 parental cell cytotoxicity; Potency, µM (doses to about 46.1 µM), most hits filed as cytotoxic; KB-3-1 viability, CellTiter-Glo ATP luminescence, 72 h; hit rate 1.4% among 400,000; further: nearly all actives have a fitted effect of over 60% in size
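72 h, 37 °C compound treatment of KB-3-1 parental cells; CellTiter-Glo added, 10 min, luminescence read. Data corrected against DMSO-only plates and normalized before curve fitting.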
HT1080NT lethal = kills 2HG-producing HT-1080-NT fibrosarcoma cells; Potency, µM (top dose mostly 46.1 µM), hits mostly cytotoxic; hit rate 1.6% among 360,000; HT-1080-NT fibrosarcoma viability, CellTiter-Glo ATP luminescence, 48 h; AID 686970;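 further: NT is the 2HG producing partner of a matched IDH1 knockdown line; nearly all actives have a fitted effect of over 55% in size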
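HT-1080-NT; 750 cells/well; 5% FBS RPMI; 48 h compound, 37 degrees C; CellTiter-Glo luminescence; curve fitting and curve-class assignment.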
Numbers stand for hits; n = inactive; u = inconclusive; x = no result shown; [ ] = dose if it differs, or a comment. Rows were chosen to be rich in hits. Some 8% of all compounds tested hit in one or more screens of this group. The call rests on the fitted dose curve; in most records, active means well fitted curve in the direction sought with a large enough effect; inconclusive means small, poorly fitted or top-dose-only effect, or another doubt; inactive means no such curve, though single readings can be large; an effect the other way counts as inactive or inconclusive.

SMILES	MCF10A rerep	KB-V1 MDR tox	SW480 rereplic	HT1080 IDH1KD tx	KB-3-1 cytotox	HT1080NT lethal
COc1ccccc1C(=O)Nc1cc(Cl)ccc1-n1cncn1	n	n	n	n	n	n
Cc1ccc(CN2C(=O)c3ccccc3Sc3ccc(C(=O)NCCN4CCOCC4)cc32)cc1	u	u	u	9.2µM	u	12µM
N#CC1=C(SCC(=O)c2ccccc2)NC2=C(C(=O)CCC2)C1c1ccco1 (stereo unspecified)	8.9µM	u	15µM	4.6µM	18µM	u
CC(C1CC1)N(Cc1ccccc1)C(=S)Nc1ccccc1Cl (stereo unspecified)	u	n	n	n	n	n
CNC(=S)N1N=C(c2ccc(Br)cc2)CC1c1ccc(N(C)C)cc1 (stereo unspecified)	n	n	n	n	n	n
COc1cccc(NC(=O)CN(C)C(=O)c2ccc3ccccc3c2)c1	n	21µM	n	n	n	n
Cc1cccn2c(=O)c3cc(S(=O)(=O)c4ccc(F)cc4)c(=N)n(Cc4ccco4)c3nc12	u	n	u	23.1µM	n	u
O=C(CSc1ncnc2c1oc1ccccc12)Nc1ccc2c(c1)OCCO2	n	16µM	n	n	n	n
COc1cc(NC(=O)C2=C(N3CCOCC3)/C(=C\c3ccc(N(C)C)cc3)CCC2)cc(OC)c1OC	18.4µM	2.59µM	10.3µM	29.1µM	11.6µM	u
CCOC(=O)COc1cc(-n2c(=S)[nH]c3ccccc3c2=O)c(Cl)cc1Cl	u	n	n	n	n	n
CCN(CC)CCCNC(=O)c1[nH]c2ccccc2c1Sc1ccc(Cl)cc1	u	n	n	16.4µM	n	20.6µM
O=C(C1=C(O)C(=O)N(c2nc3ccc(Cl)cc3s2)C1c1ccco1)c1ccco1 (stereo unspecified)	13µM	u	n	n	n	n
Cc1ccc(S(=O)(=O)N(Cc2cc3ccccc3[nH]c2=O)c2cccc(C)c2)cc1	u	u	4.11µM	n	n	n
O=C(O)c1ccc2oc(=O)n(Cc3ccccc3)c2c1	x	n	x	x	n	x
Cc1ccc(C2C(C#N)=C(N)Oc3cc(N)ccc32)cc1 (stereo unspecified)	u	n	n	n	n	n
COc1c(F)cccc1C1=CC(=O)C[C@H](c2ccc3c(c2)OCO3)C1	n	n	n	n	n	n
COc1ccccc1C1Nc2ccccc2-n2c(-c3ccccc3)c3c(=O)n(C)c(=O)n(C)c3c21 (stereo unspecified)	x	n	x	x	u	x
COc1ccccc1CNC(=S)Nc1ccc(F)cc1	n	n	n	n	n	n
CC(=O)c1ccc(NC(=O)c2ccc([N+](=O)[O-])o2)cc1	4.6µM	u	n	18µM	u	u
C[C@H]1CN([C@@H](C)CO)C(=O)Cc2cc(NC(=O)CCC(F)(F)F)ccc2O[C@H]1CN(C)S(=O)(=O)c1ccc(Cl)cc1	4.61µM	n	3.26µM	4.61µM	4.61µM	3.66µM
CCC1=Nc2cc(C(=O)NCC3CCCO3)ccc2Sc2ccc(Br)cc21 (stereo unspecified)	u	6.5µM	10µM	9.2µM	6.5µM	u
CCN1C(=O)/C(=C/c2cccs2)SC1=Nc1ccc(OC)cc1	n	n	n	n	n	n
Cc1ccc(N(C(C)C(=O)Nc2cc(Cl)ccc2Oc2ccccc2)S(C)(=O)=O)cc1 (stereo unspecified)	n	u	8.2µM	n	n	u
Cc1ccccc1C(=O)n1nc(-c2cccnc2)nc1NCc1ccccc1	x	n	x	x	n	x
CCN1C(=O)c2cccc3c(S(=O)(=O)N(C)C)ccc1c23	x	13µM	x	n	n	n
SMILES	MCF10A rerep	KB-V1 MDR tox	SW480 rereplic	HT1080 IDH1KD tx	KB-3-1 cytotox	HT1080NT lethal
COc1ccccc1NC(=S)NCc1ccc(Cl)cc1	u	n	n	n	n	n
NNC(=O)c1[nH]c2ccc([N+](=O)[O-])cc2c1-c1ccccc1	u	n	u	3.7µM	u	u
COc1ccccc1/C=C1\CCC(C2CCCC2)C1=O (stereo unspecified)	18.4µM	n	n	n	n	n
COc1ccc(-c2nnc(SC(C)C(=O)Nc3nccs3)n2-c2ccccc2)cc1OC (stereo unspecified)	n	14.6µM	n	n	n	n
CCc1ccccc1NC(=O)c1cc(-c2ccc(Cl)s2)nc2ccccc12	x	n	x	x	n	x
CNC(=S)N/N=C/c1ccc(-c2ccc(C(=O)O)cc2)o1	u	6.51µM	u	8.2µM	n	u
CCOc1cc(C)c(Cl)cc1S(=O)(=O)NCCOC	n	n	n	n	n	n
CCC(C)/C(C)=N/NC(=O)c1ccc(CSc2nc3ccccc3s2)cc1 (stereo unspecified)	u	23µM	n	n	u	n
O=C(Nc1cccc(Cl)c1N1CCCC1)c1ccc([N+](=O)[O-])o1	u	u	u	n	u	n
CC1(C)CC(=O)C2=C(C1)OC(N)=C(C#N)C2c1ccccc1[N+](=O)[O-] (stereo unspecified)	n	n	n	n	n	n
Cc1ccc2nc(SCc3ccccc3)c(C=O)c(=O)n2c1	n	8.2µM	n	n	n	n
Nc1cc(=O)[nH]c(SCCSc2cc(Cl)ccc2Cl)n1	n	0.41µM	n	n	0.73µM	n
Cc1ccc(S(=O)(=O)NCC(c2ccccc2)N2CCN(CCC#N)CC2)cc1 (stereo unspecified)	n	n	n	n	n	n
CCCCC(=O)NNC(=O)c1c(O)c2ccccc2[nH]c1=O	u	9.2µM	n	n	n	n
COc1ccc(S(=O)(=O)N(CC(=O)NCCSc2ccccc2)c2ccc(C)cc2)cc1	x	n	x	x	u	x
CCN(CC)c1ccc(NC(=O)c2c(OC)cccc2OC)c(C)c1	n	n	n	n	n	n
CCN1CCN(c2cc(=O)n(Cc3ccc(F)cc3)c(=O)[nH]2)CC1	n	n	n	n	n	n
Cc1ccccc1N=C1NC(=O)/C(=C/c2cccn2C)S1	u	7.3µM	u	n	u	n
CCOC(=O)C1C(=O)OC(C)(C)C1C(C)C(=O)c1ccc(OC)cc1 (stereo unspecified)	n	u	n	n	n	n
O=C(NNC1=NCCN1Cc1ccccc1)c1cccc(C(F)(F)F)c1	n	n	n	n	n	n
C[C@@H]1CCC(=O)N(CC[C@H](Sc2ccc(Br)cc2)c2ccccc2)CC1	n	u	n	u	u	u
O=C(O)Cc1sc(Nc2ccc(F)cc2)nc1-c1cccs1	21µM	n	n	n	n	n
Cc1ccccc1CN1CCCC(C(=O)Nc2ccc(-c3ccn[nH]3)cc2)C1 (stereo unspecified)	u	11.6µM	u	u	u	n
